Compound activity as filed in PubChem.
BoNT F protease = BoNT F light chain protease inhibition; Multiplex microsphere protease cleavage assay, flow cytometry; inhibition, % at 10 µM; actives 0.22% (n = 360,000); AID 588497; in the data active means inhibition above about 35%, passing the limit was not always enough; inconclusive means no clear call, values can overlap the other calls
BoNT-A LC inh2 = blocks Botulinum neurotoxin A light chain protease. actives 0.17% (n = 360,000). multiplex microsphere protease substrate cleavage, flow cytometry. inhibition, % at 10 µM. AID 588499
SSB-PriA inh = inhibitors of Klebsiella pneumoniae PriA binding to SSB C-terminal tail. AlphaScreen SSBct-PriA binding, biotinylated peptide. inhibition, % at 33 µM. actives 0.6% (n = 430,000). AID 1272365; in the data active means inhibition mostly above about 37%, no sharp cut-off; inactive means mostly below about 20%
Anthrax LF inh2 = anthrax lethal factor protease inhibition; inhibition, % at 10 µM; AID 588501; actives 0.12% (n = 360,000); P15917; multiplex microsphere protease cleavage assay, LF
Bead autofluor = flagged as autofluorescent in microsphere protease counterscreen; actives 3.1% (n = 360,000); compound autofluorescence counterscreen, microsphere flow cytometry; stronger effect = higher value; AID 624483; fluorescence intensity (test concentration not listed); in the data active means fluorescence intensity above about 16000; inconclusive means no clear call, values can overlap the other calls
A number is an active result; n = inactive; u = inconclusive; x = no result given. Sampled rows, rich in hits. Any-hit rate of the full collection: about 3.1%. Unless noted, no stated cut-off is given here; in the data, active means inhibition above about 30%; inconclusive means no clear call, values can overlap the other calls; inactive means below that.

SMILES	BoNT F protease	BoNT-A LC inh2	SSB-PriA inh	Anthrax LF inh2	Bead autofluor
CCOC(=O)C1CCN(C(=O)c2cn(CCOC)c(=O)c3c2c2ccccc2n3C)CC1	n	n	n	n	23452
COc1cc(S(=O)(=O)NCCCN(C)C)c(OC)cc1Cl	x	x	n	x	x
CCc1cc(=O)oc2cc(C)c(CN3CCCC3)c(O)c12	n	n	n	n	17050
Cc1cc(Cl)ccc1NNC(=O)c1c(C)noc1C	u	n	n	n	n
CS(=O)(=O)c1ccc2nc(NC(=O)CCn3c(=O)sc4ccccc43)sc2c1	x	x	n	x	x
COc1ccc(C(C)n2c(C)c3c(C)nnc(C)c3c2C)cc1 (configuration not stated)	n	n	n	n	16371
COc1ccc(NC(=O)Cn2c(=O)n(-c3ccc(CC(=O)NC4CC4)cc3)c(=O)c3ccccc32)cc1	x	x	n	x	x
CCOC(=O)C1=C(C)NC(=O)C(C(N)=O)C12CCCC2 (configuration not stated)	n	u	n	n	23702
CCCCCCCCCCCCCCSCc1ccc(O)c2ncccc12	x	x	n	x	x
CCOC(=O)CC(/C(C)=N\O)c1ccccc1 (configuration not stated)	n	n	x	n	21192
Nc1ccccc1C#Cc1ccccc1	n	n	n	n	n
COc1cnc(-c2ccccn2)nc1NC(C)C	n	n	95	n	n
CCc1ccc(-c2ccc3nnc(SCC(=O)Nc4ccc5c(c4)OCO5)n3n2)cc1	x	x	n	x	x
Cc1ccc(CNC(=O)C2CCCN(c3nc4ccccc4o3)C2)cc1 (configuration not stated)	n	n	n	n	n
O=C1CCN(C(=O)Nc2cccc(Cl)c2)N1	n	n	n	n	22772
CCN1/C(=C/c2ccc3cccc(C)c3[n+]2CC)Sc2ccccc21	n	79	n	n	n
O=C(O)c1ccc(-c2ccccc2)[nH]1	n	n	n	n	22282
CSc1nc2ccccc2n1C(=O)Oc1ccccc1	n	n	n	n	20058
CCC1Oc2ccccc2N(CC(=O)NCCc2ccc(OC)c(OC)c2)C1=O (configuration not stated)	n	n	n	n	n
Nn1c(=O)c2ccccc2n2c(SCc3ccccc3)nnc12	n	n	n	n	n
O=C(NC[C@@H](c1cccs1)N1CCc2ccccc21)c1ccc2c(c1)OCO2	x	x	n	x	x
COc1ccc(C(=O)Nc2nc3ccccc3[nH]2)cc1OC	n	n	n	n	21383
O=C(CSc1nc2ccccc2c(=O)n1CC1CCCO1)N1CCN(c2ccccc2)CC1 (configuration not stated)	n	n	n	n	21377
Cc1ccc(C)n1-c1ccc(C(=O)Nc2nc(-c3ccccn3)cs2)cc1	x	x	n	x	x
Cc1cc(NC(=O)c2cc(C)on2)no1	n	n	n	n	23413
SMILES	BoNT F protease	BoNT-A LC inh2	SSB-PriA inh	Anthrax LF inh2	Bead autofluor
Oc1cc(-c2cccnc2)cc2cccnc12	n	n	54	n	n
O=C(NCc1ccc(Cl)cc1)N1CCC(c2nnc(C3CC3)s2)CC1	x	x	n	x	x
Cc1cc(C(=O)CSc2nnc3sc4ccccc4n23)c(C)n1C1CCCCC1	x	x	n	x	x
O=C(CCCn1nc(-c2ccc(F)cc2)ccc1=O)NC1CCCC1	x	x	n	x	x
CNC(=O)c1sc(-c2cccnc2)nc1C	n	n	n	n	u
CCN(CC)S(=O)(=O)c1cccc(-c2nnc(SCC(=O)NC3CCCCCCC3)n2N)c1	n	n	n	n	21228
Cc1ccc(-c2cnn(-c3cccc([N+](=O)[O-])c3)c2N)cc1	n	n	n	n	23689
Cc1ccc2c(Cl)c(C(=O)NCc3cccnc3)sc2c1	n	u	n	n	20230
Nc1nnc(CC2=CCCCC2)s1	n	n	n	n	22203
O=C(NCCc1ccccc1)c1ccc2nc(-c3ccco3)c(-c3ccco3)nc2c1	n	n	n	n	n
Cc1ccc(S(N)(=O)=O)c(C)c1N1CCCC1=O	n	n	n	n	n
CCOC(=O)c1ccc(NC(=O)CC2C(=O)N(c3ccccc3)C(=O)N2CCCOC)cc1 (configuration not stated)	n	n	n	n	19974
O=C(C1CCCCC1)N1CCN(c2ccc(Nc3ccccn3)nn2)CC1	x	x	n	x	x
